Results taken from ChEMBL document CHEMBL3988442, “University of Dundee, Small-Polar-MMV Screening Library” (2021).
For some assays here: Results with a measured potency or affinity are listed apart.

Columns and labels:
Design in all cases: scale not given: direction of the effect not stated beside the values
[1] = target: Protein translocase subunit SecA (Escherichia coli (strain K12)) (UniProt P10408); assay: Assay to Identify E. coli SecA ATPase Inhibitors; assay type: functional; settings: 30 µM
[2] = target: T1, Ubiquitin-activating enzyme e1, putative (Leishmania donovani (strain BPK282A1)) (UniProt E9BSI1); assay: Leishmania donovani Ubiquitin Activating Enzyme (LdE1); assay type: functional; settings: 30 µM
T1 sequence (whole entry): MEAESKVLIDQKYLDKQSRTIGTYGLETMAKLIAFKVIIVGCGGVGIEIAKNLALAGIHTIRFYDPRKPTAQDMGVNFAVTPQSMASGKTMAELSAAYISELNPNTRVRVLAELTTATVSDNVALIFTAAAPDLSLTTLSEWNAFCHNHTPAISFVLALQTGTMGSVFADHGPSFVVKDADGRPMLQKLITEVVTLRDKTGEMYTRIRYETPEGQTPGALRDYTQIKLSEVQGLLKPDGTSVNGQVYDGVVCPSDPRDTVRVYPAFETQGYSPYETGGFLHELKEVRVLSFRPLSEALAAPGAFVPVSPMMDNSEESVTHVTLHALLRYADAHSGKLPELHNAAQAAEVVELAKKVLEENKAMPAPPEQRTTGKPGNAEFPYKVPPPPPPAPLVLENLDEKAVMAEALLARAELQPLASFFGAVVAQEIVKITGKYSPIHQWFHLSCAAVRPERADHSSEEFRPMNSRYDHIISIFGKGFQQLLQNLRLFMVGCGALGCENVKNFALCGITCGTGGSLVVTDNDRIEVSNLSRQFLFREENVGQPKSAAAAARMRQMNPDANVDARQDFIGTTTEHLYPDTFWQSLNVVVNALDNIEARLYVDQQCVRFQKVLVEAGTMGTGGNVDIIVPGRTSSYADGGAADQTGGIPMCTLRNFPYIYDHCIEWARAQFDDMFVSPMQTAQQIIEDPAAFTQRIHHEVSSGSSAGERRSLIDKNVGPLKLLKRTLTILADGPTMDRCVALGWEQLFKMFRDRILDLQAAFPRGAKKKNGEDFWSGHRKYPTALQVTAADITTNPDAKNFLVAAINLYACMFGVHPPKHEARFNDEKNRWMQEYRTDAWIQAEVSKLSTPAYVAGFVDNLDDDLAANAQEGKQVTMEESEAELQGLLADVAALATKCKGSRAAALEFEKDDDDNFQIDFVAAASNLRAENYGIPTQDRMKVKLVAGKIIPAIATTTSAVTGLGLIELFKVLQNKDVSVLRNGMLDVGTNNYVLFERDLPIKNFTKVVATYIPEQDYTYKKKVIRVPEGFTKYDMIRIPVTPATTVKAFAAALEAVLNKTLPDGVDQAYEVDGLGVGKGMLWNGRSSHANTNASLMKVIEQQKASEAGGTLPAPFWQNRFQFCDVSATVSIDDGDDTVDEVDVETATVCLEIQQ

[3] = target: Sialic acid-binding Ig-like lectin 9 (Homo sapiens) (UniProt Q9Y336); assay: Hs-Siglec9 ALPHAscreen SOP 20170721; settings: 10 µM
Trypanosoma cruzi = assay: Trypanosoma cruzi phosphomannomutase and mannose-1-phosphate guanylyltransferase assay; assay type: functional; settings: 10 µM
[4] = target: T2, Arginase-2, mitochondrial (Homo sapiens) (UniProt P78540); assay: in vitro enzyme assay to detect the production of urea directly proportional to the activity of Arginase II; assay type: functional; settings: 33.3 µM; also: in the data most compounds retested in dose-response had high values
T2 sequence (whole entry): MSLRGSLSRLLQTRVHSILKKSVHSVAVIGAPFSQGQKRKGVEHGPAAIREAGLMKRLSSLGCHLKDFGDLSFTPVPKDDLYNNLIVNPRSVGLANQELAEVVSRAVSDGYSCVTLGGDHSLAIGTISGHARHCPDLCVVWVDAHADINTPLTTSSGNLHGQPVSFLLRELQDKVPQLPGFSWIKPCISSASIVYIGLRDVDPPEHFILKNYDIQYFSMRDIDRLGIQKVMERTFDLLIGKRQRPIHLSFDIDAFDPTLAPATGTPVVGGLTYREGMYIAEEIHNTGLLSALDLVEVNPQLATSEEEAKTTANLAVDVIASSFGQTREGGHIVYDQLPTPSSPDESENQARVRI

[5] = target: T3, Proteasome subunit beta (Trypanosoma cruzi) (UniProt O96673); assay: Trypanosoma cruzi proteasome chymotrypsin-like activity (TcProtChymo) assay.; also: in the data most compounds retested in dose-response had high values; assay type: functional; settings: 9.37 µM
T3 sequence (whole entry): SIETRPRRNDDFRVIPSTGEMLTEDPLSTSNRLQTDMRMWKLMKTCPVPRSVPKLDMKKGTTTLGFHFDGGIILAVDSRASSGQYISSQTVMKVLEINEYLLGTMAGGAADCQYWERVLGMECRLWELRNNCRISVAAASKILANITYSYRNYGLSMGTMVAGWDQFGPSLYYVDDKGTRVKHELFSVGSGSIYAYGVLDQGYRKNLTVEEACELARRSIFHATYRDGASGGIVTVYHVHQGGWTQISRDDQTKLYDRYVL

Homo sapiens = organism: Homo sapiens; assay: To identify inhibition of the IFN signalling (Jak-Stat) pathway via expression of an eGFP reporter gene under the control of an IFN-stimulated response element (ISRE) containing MxA promoter.; assay type: functional; settings: 30 µM
[6] = target: T4, Tyrosyl-tRNA synthetase, putative (Trypanosoma cruzi (strain CL Brener)) (UniProt Q4DSP6); assay: Trypanosoma cruzi tyrosyl tRNA synthetase (TcYRS) _High Tyrosine SOP; assay type: functional; settings: 30 µM; also: in the data most compounds retested in dose-response had high values
T4 sequence (whole entry): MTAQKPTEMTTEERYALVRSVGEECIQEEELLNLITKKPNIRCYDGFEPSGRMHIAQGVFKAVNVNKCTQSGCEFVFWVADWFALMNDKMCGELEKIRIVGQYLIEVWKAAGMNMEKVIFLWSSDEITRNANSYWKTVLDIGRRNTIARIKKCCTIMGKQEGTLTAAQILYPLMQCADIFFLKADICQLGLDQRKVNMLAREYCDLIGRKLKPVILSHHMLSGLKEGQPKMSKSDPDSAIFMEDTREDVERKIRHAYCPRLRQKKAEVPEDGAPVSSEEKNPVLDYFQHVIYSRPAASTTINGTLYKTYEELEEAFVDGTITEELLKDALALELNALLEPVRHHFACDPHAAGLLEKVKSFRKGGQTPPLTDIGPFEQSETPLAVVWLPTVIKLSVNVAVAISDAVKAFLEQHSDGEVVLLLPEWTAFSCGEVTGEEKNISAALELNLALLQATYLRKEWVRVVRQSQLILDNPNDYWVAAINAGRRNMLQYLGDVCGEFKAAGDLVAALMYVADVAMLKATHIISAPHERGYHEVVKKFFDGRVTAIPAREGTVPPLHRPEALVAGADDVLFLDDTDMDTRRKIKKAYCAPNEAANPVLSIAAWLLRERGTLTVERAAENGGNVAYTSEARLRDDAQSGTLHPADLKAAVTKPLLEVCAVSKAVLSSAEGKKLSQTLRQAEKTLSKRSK

[7] = target: T4, Tyrosyl-tRNA synthetase, putative (Trypanosoma cruzi (strain CL Brener)); assay: Trypanosoma cruzi tyrosyl tRNA synthetase (TcYRS) SOP; assay type: functional; settings: 30 µM
[8] = target: Chromo domain-containing protein 1 (Saccharomyces cerevisiae (strain ATCC 204508 / S288c) (Baker's yeast)) (UniProt P32657); assay: ScCHD-1 Enzyme Inhibition Assay; assay type: functional; settings: 30 µM; also: in the data most compounds retested in dose-response had high values
Sequence of Chromo domain-containing protein 1 (Saccharomyces cerevisiae (strain ATCC 204508 / S288c) (Baker's yeast)) (P32657 whole entry, the tested form may be a part): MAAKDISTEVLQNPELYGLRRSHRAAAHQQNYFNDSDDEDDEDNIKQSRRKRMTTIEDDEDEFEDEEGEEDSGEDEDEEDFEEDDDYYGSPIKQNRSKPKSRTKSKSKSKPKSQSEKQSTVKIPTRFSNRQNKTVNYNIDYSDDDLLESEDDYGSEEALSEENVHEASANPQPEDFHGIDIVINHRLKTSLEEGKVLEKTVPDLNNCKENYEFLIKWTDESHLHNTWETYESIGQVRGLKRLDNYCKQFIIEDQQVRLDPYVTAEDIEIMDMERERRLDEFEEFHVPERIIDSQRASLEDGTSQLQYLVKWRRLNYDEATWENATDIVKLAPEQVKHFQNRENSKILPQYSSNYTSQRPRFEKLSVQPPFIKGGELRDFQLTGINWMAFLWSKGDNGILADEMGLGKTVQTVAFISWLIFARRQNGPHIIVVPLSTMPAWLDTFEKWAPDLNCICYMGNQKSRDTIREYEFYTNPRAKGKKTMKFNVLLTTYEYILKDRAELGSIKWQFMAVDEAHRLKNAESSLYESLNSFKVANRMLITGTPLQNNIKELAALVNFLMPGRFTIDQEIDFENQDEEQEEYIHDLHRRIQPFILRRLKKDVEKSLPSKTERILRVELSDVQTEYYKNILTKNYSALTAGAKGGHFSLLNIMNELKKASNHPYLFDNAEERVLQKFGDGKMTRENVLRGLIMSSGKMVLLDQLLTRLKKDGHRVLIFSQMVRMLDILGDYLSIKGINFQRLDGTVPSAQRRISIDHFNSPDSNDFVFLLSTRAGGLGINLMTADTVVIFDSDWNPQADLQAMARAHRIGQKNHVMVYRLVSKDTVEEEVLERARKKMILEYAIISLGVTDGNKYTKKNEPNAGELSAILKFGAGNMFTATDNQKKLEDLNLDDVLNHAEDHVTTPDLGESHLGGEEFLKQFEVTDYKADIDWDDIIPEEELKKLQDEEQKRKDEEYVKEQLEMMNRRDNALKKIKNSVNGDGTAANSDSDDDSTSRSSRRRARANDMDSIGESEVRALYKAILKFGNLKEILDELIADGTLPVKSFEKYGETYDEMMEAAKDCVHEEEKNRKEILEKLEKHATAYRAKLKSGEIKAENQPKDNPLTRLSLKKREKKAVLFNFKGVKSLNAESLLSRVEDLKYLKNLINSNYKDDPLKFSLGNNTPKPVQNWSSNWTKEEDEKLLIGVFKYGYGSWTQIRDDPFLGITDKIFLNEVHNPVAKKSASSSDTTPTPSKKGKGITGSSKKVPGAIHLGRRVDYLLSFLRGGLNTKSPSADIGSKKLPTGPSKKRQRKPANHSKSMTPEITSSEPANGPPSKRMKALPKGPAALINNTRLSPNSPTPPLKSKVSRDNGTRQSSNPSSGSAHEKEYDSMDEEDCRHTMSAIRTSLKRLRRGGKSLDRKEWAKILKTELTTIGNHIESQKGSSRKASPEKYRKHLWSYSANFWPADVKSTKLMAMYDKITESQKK

Sequence of Protein translocase subunit SecA (Escherichia coli (strain K12)) (P10408 whole entry): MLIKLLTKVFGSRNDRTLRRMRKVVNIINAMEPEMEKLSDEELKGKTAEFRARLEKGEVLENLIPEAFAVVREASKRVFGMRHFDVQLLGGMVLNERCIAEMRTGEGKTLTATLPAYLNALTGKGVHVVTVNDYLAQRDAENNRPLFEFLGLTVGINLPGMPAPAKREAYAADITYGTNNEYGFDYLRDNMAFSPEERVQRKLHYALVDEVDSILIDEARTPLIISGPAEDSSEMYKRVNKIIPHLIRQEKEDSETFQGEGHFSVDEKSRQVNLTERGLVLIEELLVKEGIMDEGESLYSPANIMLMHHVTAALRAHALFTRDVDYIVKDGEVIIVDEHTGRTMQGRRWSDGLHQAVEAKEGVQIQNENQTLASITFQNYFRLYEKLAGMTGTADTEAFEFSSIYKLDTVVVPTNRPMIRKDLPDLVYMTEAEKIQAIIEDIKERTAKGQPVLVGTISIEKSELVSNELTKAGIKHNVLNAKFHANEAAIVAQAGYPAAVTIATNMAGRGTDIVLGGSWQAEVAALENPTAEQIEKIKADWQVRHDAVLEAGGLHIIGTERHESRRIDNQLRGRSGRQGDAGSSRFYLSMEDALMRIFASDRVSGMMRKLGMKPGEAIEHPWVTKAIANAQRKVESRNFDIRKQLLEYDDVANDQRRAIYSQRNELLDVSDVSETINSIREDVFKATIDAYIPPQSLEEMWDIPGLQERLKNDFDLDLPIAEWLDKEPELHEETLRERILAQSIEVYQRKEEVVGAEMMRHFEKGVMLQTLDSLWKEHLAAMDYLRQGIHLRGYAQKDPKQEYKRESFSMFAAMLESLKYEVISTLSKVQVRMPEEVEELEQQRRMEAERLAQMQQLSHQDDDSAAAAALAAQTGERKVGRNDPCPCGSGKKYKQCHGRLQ
Sequence of Sialic acid-binding Ig-like lectin 9 (Homo sapiens) (Q9Y336 whole entry): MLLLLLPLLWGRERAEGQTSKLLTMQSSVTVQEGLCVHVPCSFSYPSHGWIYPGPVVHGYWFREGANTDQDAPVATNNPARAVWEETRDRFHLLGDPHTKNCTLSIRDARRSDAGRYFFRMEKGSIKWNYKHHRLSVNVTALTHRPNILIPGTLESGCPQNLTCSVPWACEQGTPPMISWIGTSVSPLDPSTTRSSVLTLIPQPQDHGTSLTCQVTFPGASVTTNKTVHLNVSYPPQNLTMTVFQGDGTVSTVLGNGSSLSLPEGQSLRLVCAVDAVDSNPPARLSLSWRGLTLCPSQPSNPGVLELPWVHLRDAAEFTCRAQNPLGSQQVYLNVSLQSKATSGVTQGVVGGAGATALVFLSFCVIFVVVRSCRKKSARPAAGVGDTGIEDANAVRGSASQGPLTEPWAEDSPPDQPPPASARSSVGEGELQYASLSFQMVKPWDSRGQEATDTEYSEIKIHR

Row | SMILES | Percent Effect [1] [%] | Percent Effect [2] [%] | Percent Effect [3] [%] | Percent Effect (Trypanosoma cruzi) [%] | Percent Effect [4] [%] | Percent Effect [5] [%] | Percent Effect (Homo sapiens) [%] | Percent Effect [6] [%] | Percent Effect [7] [%] | Percent Effect [8] [%]
1 | CN(C)S(=O)(=O)N1CCCC(c2cccc(Cc3ccccc3)n2)C1 (stereo not given) | -0.482 | 6.67 | -7.39 | -6.31 | -5.31 | 14.4 | 58.5 | -5.29 | 0 | -8.36
2 | CC(=O)N1C[C@@H](c2ccsc2)[C@@H]2CN(Cc3ccccc3)CC[C@@H]21 | -3.48 | 12 | 0.781 | 1.77 | 0.885 | 12.2 | 12.3 | 10.6 | 7.5 | -25.4
3 | CNC(=O)CN1CCCC12CCN(C(=O)c1ccc(F)cc1)CC2 | -1.29 | 1.3 | -0.371 | -6.75 | 3.2 | 8.33 | 22.8 | -0.966 | -5 | -4.71
4 | CC(C)(C)C(O)CN1CCN(C(=O)c2cccc3ncccc23)CC1 (stereo not given) | -3.23 | 12.8 | -15.5 | -7.23 | -0.41 | 8.11 | -0.457 | 3.35 | 10.8 | -6.72
5 | O=C(C1CC1)N1CC[C@H](O)[C@@H]1Cc1ccccc1 | -7.5 | 3.9 | -3.5 | -0.75 | 1.37 | 1.8 | -8.68 | 2.9 | 2.5 | -12.8
6 | CCOc1ncccc1NC(=O)NC1CCCN(c2ncccn2)C1 (stereo not given) | 0.363 | 23.4 | 1.83 | 4.66 | -8.4 | 13.3 | 8.06 | 11.8 | 30.6 | -4.97
7 | O=c1cccnn1CC1CN(Cc2ccsc2)Cc2nccn2C1 (stereo not given) | -8.45 | -40.3 | 11 | -1.66 | 3.64 | 8.91 | -4.15 | 14.2 | 15.4 | 4.94
8 | Cc1cnn(C2CCCN(C(=O)c3sccc3C#N)C2)c1 (stereo not given) | -7.04 | 0 | -9.94 | -1.78 | -2.05 | -3.33 | 30.2 | 0.478 | 1.21 | -3.26
9 | Cn1cnc2c1CCN(Cc1cccc(C(N)=O)c1)C2 | -3.09 | 7.69 | 3.32 | 0.657 | 2.87 | -3.67 | 7.29 | -0.478 | 13.2 | 4.07
10 | CCOCCN1CCCC(c2cc(C(N)=O)[nH]n2)C1 (stereo not given) | -1.61 | 0 | 5.24 | -4.22 | 3.99 | 8.06 | 13.9 | 3.68 | 7.69 | -5.54
11 | CCS(=O)(=O)CCN1CCC(N(C)Cc2noc(C(C)C)n2)C1 (stereo not given) | -8.69 | 13 | 9.47 | -1.87 | -0.205 | 10.3 | 10.2 | 4.9 | 11.8 | -6.07
12 | COCCN1CCN(Cc2ccc(F)c(C)c2)[C@H]2CS(=O)(=O)C[C@H]21 | -6.45 | 10.8 | 28.9 | 12.3 | 10.8 | 5.48 | -1.07 | 7.98 | 17.1 | -4.27
13 | COCCc1noc(CNC2CCSC2)n1 (stereo not given) | -5.2 | 5.41 | 11.7 | 7.66 | 1.75 | 9.93 | -4.93 | 5.85 | 17.1 | -3.46
14 | CCn1ccnc1CN1CCCN(C(=O)c2cc(Cl)c[nH]2)CC1 | -1.59 | 12.8 | 9.67 | 7.98 | 8.61 | 1.79 | 10.2 | 3.35 | 22.9 | -8.12
15 | Cc1nc(C)n(CC2CCCN2Cc2nc3ccccc3nc2C)n1 (stereo not given) | -4.08 | 0 | 4.74 | -0.402 | 1.33 | 15.5 | 2.68 | 5.79 | 7.69 | -11.7
16 | CCCc1cc(CNC(=O)C2CCOc3ccccc3C2)on1 (stereo not given) | -1.27 | 10.8 | 3.17 | 2.62 | 15.7 | 10.8 | 29.7 | 5.85 | 14.6 | -2.75
17 | CCOC(=O)N1CCN(C(=O)c2sc(-c3ccc(F)cc3)nc2C)CC1 | -7.21 | 5.41 | 8.85 | -1.65 | 1.05 | 17.5 | 1.22 | 4.79 | 12.2 | -3.55
18 | CN(C)CC(=O)N1CCC2(CC1)COC(COc1ccccn1)C2 (stereo not given) | -4.97 | 6.49 | -5.49 | 2.82 | -4.86 | 12.3 | -11.4 | 5.79 | 12.8 | -0.892
19 | Cc1ccc(NC(=O)C(C)N2CCCN(c3nccs3)CC2)c(C)c1 (stereo not given) | -1.1 | 15.4 | -3.51 | -1.41 | 4.51 | 14.1 | 8.08 | 2.39 | 6.02 | -0.819
20 | O=C(CCOc1ccc(Cl)cc1)N1CCN(c2cnccn2)CC1 | -5.29 | 18.2 | 5.24 | -0.746 | 0.615 | 10.2 | 25.2 | 9.8 | 21.2 | -8.03
21 | CC(C)n1ccnc1CN1CCCN(C(=O)c2nccnc2N)CC1 | -0.38 | 7.69 | -9.32 | 1.97 | 0 | 18.3 | 1.4 | 9.09 | 22.9 | -3.56
22 | NC[C@H]1CC[C@H](C(NC(=O)c2ccccc2)c2ccccn2)CC1 (stereo not given in full) | -0.915 | 12 | -7.17 | 4.54 | -2.21 | 13.3 | -1.97 | 10.6 | 25 | -27.6
23 | Cc1ccc(-c2nc(CN3CCCC(Cn4cncn4)C3)no2)cc1 (stereo not given) | -6.21 | -2.6 | 0.0125 | -0.373 | -3.48 | 0.351 | 25.7 | 1.96 | 0 | 9.47
24 | CN(Cc1noc(C2CC2)n1)C1CCN(Cc2ccncc2)C1 (stereo not given) | -0.687 | 20.5 | -22.8 | 6.1 | 7.38 | 14.4 | 12 | 1.44 | 22.9 | -9.5
25 | Cc1cc(C)n2cc(CN3CCCC3Cn3nc(C)nc3C)nc2n1 (stereo not given) | -6.31 | -2.67 | 2.66 | 3.41 | 3.1 | 10.6 | 1.56 | 16.3 | 15.4 | -6.76
26 | O=C(NCc1cc[nH]n1)NCC(O)c1ccc(F)cc1F (stereo not given) | -0.475 | 8 | -0.795 | -4.82 | -0.444 | 7.38 | -4.21 | 5.79 | 10.3 | -7.37
